The nature of assay [1]: survival rescue of mitochondrial mutant cells in low glucose, primary screen, MELAS cybrids, Rieske KO mouse fibroblasts, CellTiter-Glo (AID 1508586).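 Also: z relative to plate mean and SD of compound and empty wells.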
A short description of assay [2]: phospholipid biosynthesis inhibitors in animal cells, primary screen, cell-based, LOPAC library, screen 4 (AID 1347384; call rule not given here). The settings on record: phospholipid biosynthesis inhibition screen, at 10 µM.
Assay [3] deals with NAD(+) hydrolase SARM1 (Homo sapiens) (UniProt Q6SZW1). In words: SARM1 TIR NADase inhibitors, cell lysate, NAD-Glo luminescence (AID 1508614;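 active = compound whose remaining NAD level is above about 45 nM, limit read from the data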;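 also: higher remaining NAD means stronger inhibition of SARM1 NADase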). The note with it: SAM-TIR HEK293T lysate NADase, at 1 µM, stronger effect = higher value.
Chain of NAD(+) hydrolase SARM1 (Homo sapiens) (Q6SZW1 whole entry, looked up, the tested form may be a part): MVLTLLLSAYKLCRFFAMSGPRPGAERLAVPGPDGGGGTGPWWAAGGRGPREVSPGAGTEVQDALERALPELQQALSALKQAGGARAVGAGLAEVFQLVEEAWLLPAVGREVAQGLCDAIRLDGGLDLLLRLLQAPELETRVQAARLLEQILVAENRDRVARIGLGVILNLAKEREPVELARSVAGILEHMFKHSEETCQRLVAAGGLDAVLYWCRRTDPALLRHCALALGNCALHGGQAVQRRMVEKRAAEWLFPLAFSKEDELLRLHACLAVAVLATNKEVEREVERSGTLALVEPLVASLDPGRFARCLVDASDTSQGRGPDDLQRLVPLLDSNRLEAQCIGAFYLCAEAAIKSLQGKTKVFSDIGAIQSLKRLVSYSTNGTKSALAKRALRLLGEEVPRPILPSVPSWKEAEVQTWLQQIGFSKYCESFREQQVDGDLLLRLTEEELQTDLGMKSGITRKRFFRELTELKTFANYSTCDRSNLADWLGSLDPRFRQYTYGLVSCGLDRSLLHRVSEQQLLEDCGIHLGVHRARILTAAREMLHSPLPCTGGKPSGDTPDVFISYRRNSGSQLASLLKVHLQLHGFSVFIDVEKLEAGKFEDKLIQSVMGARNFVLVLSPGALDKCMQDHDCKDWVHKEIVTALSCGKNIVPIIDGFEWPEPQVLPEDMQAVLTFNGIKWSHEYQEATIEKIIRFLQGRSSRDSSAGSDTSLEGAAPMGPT
Assay [4] deals with Mitogen-activated protein kinase 7 (Homo sapiens) (UniProt Q13164). In words: ERK5 transactivation activators in reporter cells, primary screen, cell-based, HTS (AID 1508626;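 active = luciferase signal above three times the same-plate solvent-only control wells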;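 also: luciferase driven by Gal4-ERK5 fusion binding five Gal4 sites before minimal TATA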). The settings on record: HeLa Gal4-ERK5 transactivation, 18 h, at 5 µM, stronger effect = higher value.
Chain of Mitogen-activated protein kinase 7 (Homo sapiens) (Q13164 whole entry, looked up, the tested form may be a part): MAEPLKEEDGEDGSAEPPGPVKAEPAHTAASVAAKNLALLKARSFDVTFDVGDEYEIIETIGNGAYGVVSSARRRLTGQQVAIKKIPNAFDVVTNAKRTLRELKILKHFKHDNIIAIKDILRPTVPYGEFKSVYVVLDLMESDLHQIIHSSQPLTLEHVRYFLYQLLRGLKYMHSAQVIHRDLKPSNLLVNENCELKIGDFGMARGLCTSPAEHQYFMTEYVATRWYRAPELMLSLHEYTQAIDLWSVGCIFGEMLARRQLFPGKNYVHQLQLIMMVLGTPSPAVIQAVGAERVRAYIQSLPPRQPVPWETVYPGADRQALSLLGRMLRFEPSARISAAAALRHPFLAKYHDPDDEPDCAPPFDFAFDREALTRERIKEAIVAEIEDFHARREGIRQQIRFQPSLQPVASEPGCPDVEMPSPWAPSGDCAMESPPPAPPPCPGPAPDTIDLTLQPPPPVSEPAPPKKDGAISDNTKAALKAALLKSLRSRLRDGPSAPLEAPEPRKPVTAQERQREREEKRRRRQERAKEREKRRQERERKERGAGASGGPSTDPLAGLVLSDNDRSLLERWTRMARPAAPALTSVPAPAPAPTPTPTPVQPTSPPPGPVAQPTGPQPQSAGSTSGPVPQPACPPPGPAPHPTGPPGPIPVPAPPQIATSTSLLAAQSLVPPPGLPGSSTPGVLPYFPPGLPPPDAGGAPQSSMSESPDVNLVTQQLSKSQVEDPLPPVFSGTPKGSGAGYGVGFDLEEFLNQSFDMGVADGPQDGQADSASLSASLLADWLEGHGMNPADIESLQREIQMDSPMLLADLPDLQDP
For assay [5], the system named is Hepatitis C virus NS3 helicase. In words: HCV NS3 helicase inhibitors, primary screen, biochemical, fluorescence polarization, LOPAC1280 library (AID 687035; in the data active = inhibition above about 37%). The settings on record: Purified HCV NS3 helicase, Cy5-dT15 ssDNA binding fluorescence polarization; stronger effect = higher value; concentration not given here. Background: Polarisation of emitted light reports the rotation of a fluorescent probe.

Assay [6] in a line: Cy5 fluorescence quenching or enhancement artefacts, artefact control for HCV NS3 helicase inhibitor project, biochemical, LOPAC1280 (AID 687037; call rule not given here). The note with it: Cy5-DNA-NS3h complex fluorescence interference counterscreen. (In general: Counterscreens check selectivity or assay interference.)
Assay [7] can be described thus: viability rescue of complex I mutant cybrids, primary screen, cell-based, galactose medium, ATP luminescence (AID 1645843;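 active = z-score of at least 1.8 in each of two replicates, scored against plate mean and spread of sample wells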;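 also: positive z means more ATP and so rescue of galactose-driven cybrid death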). The settings on record: complex I mutant cybrid cells, 72 h, stronger effect = higher value.
Where [8] appears, read: MELAS cybrid survival, CellTiter-Glo 48 h, stronger effect = higher value.
Where [9] appears, read: Rieske KO mouse fibroblast survival, CellTiter-Glo 72 h.

The structures appear in SMILES notation. Calls of active or inactive are those of the source.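 The calls were made as follows, unless noted: active = mean z-score across replicates of 1.96 or higher in either the MELAS or the Rieske mutant cell line; inactive = the rest.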 Where a SMILES comes first, the peptide text is derived from it. Bridges are numbered along the chain shown (N, C = ends). [ ]: non-standard residue; d: D form. The star is where a group is joined. Heptanoyl(5-Me) = CCC(C)CCCC(=O)*; Dab = NCC[C@H](N)C(=O)O

Take `N[C@@H](C(=O)N[C@@H]1C(=O)N2C(C(=O)O)=C(Cl)CC[C@H]12)c1ccccc1`: the z-score in assay [1] (setting [8]) is 0.0513 (inactive); in assay [1] (setting [9]) it was -0.0591.
`CC[C@H]1OC(=O)C[C@@H](O)[C@H](C)[C@@H](O[C@@H]2O[C@H](C)[C@@H](O[C@H]3CC(C)(O)[C@@H](O)[C@H](C)O3)[C@H](N(C)C)[C@H]2O)[C@@H](CC=O)C[C@@H](C)C(=O)/C=C/C(C)=C/[C@@H]1CO[C@@H]1O[C@H](C)[C@@H](O)[C@@H](OC)[C@H]1OC` (stereo partly drawn): the z-score in assay [1] (setting [8]) was 0.259 (inactive); in assay [1] (setting [9]), -0.21.
In the same order, the values of `C[C@H](Cc1cc2c(c(C(N)=O)c1)N(CCCO)CC2)NCCOc1ccccc1OCC(F)(F)F` are -0.477 (inactive) and -0.901.
Turning to `N=c1ccn2c(n1)OC1C(O)[C@@H](CO)O[C@H]12` (stereo partly drawn), the compound was called inactive in assay [2].
Turning to `CO/N=C(\C(=O)N[C@@H]1C(=O)N2C(C(=O)OC(C)OC(C)=O)=C(COC(N)=O)CS[C@H]12)c1ccco1` (stereo partly drawn), the results for the z-score in assay [1] (setting [8]) and in assay [1] (setting [9]) were 0.525 (inactive) and 0.0681, respectively. Also, the remaining NAD in assay [3] is 10 nM (inactive).
For `Nc1nc(NC2CC2)c2ncn([C@H]3C=C[C@@H](CO)C3)c2n1` the same measures were 1.09 (inactive), -0.0348 and 10 nM (inactive).
For `CN1C[C@H](C(=O)N[C@]2(C)O[C@@]3(O)[C@@H]4CCCN4C(=O)[C@H](Cc4ccccc4)N3C2=O)CC2c3cccc4[nH]cc(c34)C[C@H]21` (mixture of isomers), the z-score in assay [1] (setting [8]) is 0.0487 (inactive); in assay [1] (setting [9]) it was 0.764.
For `N[C@@H]1CCCCN(c2c(F)cc3c(=O)c(C(=O)O)cn(C4CC4)c3c2Cl)C1` the same measures were 0.702 (inactive) and -0.618.
Turning to `Cc1cc(=O)c(C(=O)N[C@@H](C(=O)N[C@@H]2C(=O)N3C(C(=O)O)=C(CSc4nnnn4C)CS[C@H]23)c2ccc(O)cc2)c[nH]1`, the values for the z-score in assay [1] (setting [8]) and in assay [1] (setting [9]) were 0.177 (inactive) and -0.0348, respectively. In addition, the remaining NAD in assay [3] is 10 nM (inactive).
On to `C=Cc1c(C)c2cc3nc(cc4[nH]c(cc5nc(cc1[nH]2)C(C)=C5CCC(=O)O)c(CCC(=O)OC)c4C)[C@@]1(C)C3=CC=C(C(=O)OC)C1C(=O)OC` (stereo partly drawn), for which the z-score was 1.85 (inactive) in assay [1] (setting [8]) and 1.33 in assay [1] (setting [9]).
For `C#C[C@]1(OC(C)=O)CC[C@H]2[C@@H]3CCC4=CC(=NO)CC[C@@H]4[C@H]3CC[C@@]21CC` the same measures were 0.995 (inactive) and 0.685.
In the same order, the values of `CC(=O)OCC(=O)[C@@]1(O)CC[C@H]2[C@@H]3CCC4=CC(=O)CC[C@]4(C)C3(F)[C@@H](O)C[C@@]21C` (stereo partly drawn) are -0.171 (inactive) and -0.231.
As for `C/C=C/C1=C(C(=O)O)N2C(=O)[C@@H](NC(=O)[C@H](N)c3ccc(O)cc3)[C@H]2SC1`, the z-score in assay [1] (setting [8]) was -0.679 (inactive); in assay [1] (setting [9]), -1.17. Further, the remaining NAD in assay [3] was 10 nM (inactive). Besides, in assay [4], the luciferase signal is 48 AU (inactive).
The term inhibition denotes the drop in the measured response relative to a control, in per cent. Consider `CN(C)C(=O)N=NC(=O)N(C)C`, for which the inhibition in assay [5] is -4% (inactive). Also, the fluorescence ratio (interference) in assay [6] is 1 (inactive). Also, the compound was classed as inactive in assay [2].
Regarding `Nc1nc(CC(=O)Nc2ccc(CCNC[C@H](O)c3ccccc3)cc2)cs1`, the z-score in assay [1] (setting [8]) is 0.235 (inactive); in assay [1] (setting [9]) it was 0.0504.
For `CCC(C)CCCC(=O)N[C@@H](CCN)C(=O)N[C@H](C(=O)N[C@@H](CCN)C(=O)N[C@H]1CCNC(=O)[C@H]([C@@H](C)O)NC(=O)[C@H](CCN)NC(=O)[C@H](CCN)NC(=O)[C@H](CC(C)C)NC(=O)[C@@H](CC(C)C)NC(=O)[C@H](CCN)NC1=O)[C@@H](C)O` (stereo partly drawn) ({Heptanoyl(5-Me)}-[Dab]T[Dab][Dab][Dab][dL]L[Dab][Dab]T; lactam 4-C), the z-score in assay [1] (setting [8]) is -0.0594 (inactive); in assay [1] (setting [9]) it was 0.188.
On to `CC(=O)O[C@H]1CC2(C)[C@@H](C[C@@H](O)[C@H]3[C@@]4(C)CC[C@@H](O)[C@@H](C)[C@@H]4CC[C@@]32C)/C1=C(/CCC=C(C)C)C(=O)O` (stereo partly drawn), for which the compound was called inactive in assay [2].
Regarding `C=CCn1nc(C(=O)N2CCSCC2)c2c1CCC(N1CCOc3ccc(Cl)cc3C1)C2` (stereo not drawn), the z-score in assay [1] (setting [8]) is -0.526 (inactive); in assay [1] (setting [9]), -0.713; in assay [7] it was 0.51 (inactive).
With `O=C(N[C@H]1C[C@H]2C(=O)N3CCC[C@H]3C(=O)N2C1)c1cccnc1Oc1ccc(Cl)cc1`, the z-score was -0.353 (inactive) in assay [1] (setting [8]), -0.898 in assay [1] (setting [9]) and -0.34 (inactive) in assay [7].
For the compound `COC1CN(C(=O)Cn2nc(-c3ccccc3)c3ccccc3c2=O)CC(=O)N(Cc2ccccc2)C1` (stereo not drawn), the z-score was -0.199 (inactive) in assay [1] (setting [8]), 0.0204 in assay [1] (setting [9]) and 1.58 (inactive) in assay [7].
For the compound `CN(Cc1ccco1)C(=O)c1nn(C)c2c1CC(N1CCOc3ccc(Cl)cc3C1)CC2` (stereo not drawn), the values for the z-score in assay [1] (setting [8]), in assay [1] (setting [9]) and in assay [7] were -0.11 (inactive), 0.109 and -0.61 (inactive), respectively.
For `CCn1nc(C(=O)N(C)Cc2ccco2)c2c1CCC(N(C)Cc1ccon1)C2` (stereo not drawn) the same measures were -0.655 (inactive), -0.252 and -1.03 (inactive).

These data come from PubChem BioAssay.
